# High-throughput results (PubChem BioAssay)
# G9a block: blocks human histone lysine methyltransferase G9a | Potency, µM (titrated, usually from 102 µM), without a hit: top-dose activity, negative = inhibition, actives largely listed as inhibitors | 8.8% of 350,000 active | G9a H3K9 monomethylation, AlphaScreen, 2 h; also: potency is read from the fitted curve at half-maximal effect; % is scaled to controls: 0 for no effect and ±100 for the full control effect; nearly all actives have a fitted effect of over 75% in size
# Target sequence (Q96KQ7 913-1193 limits assumed): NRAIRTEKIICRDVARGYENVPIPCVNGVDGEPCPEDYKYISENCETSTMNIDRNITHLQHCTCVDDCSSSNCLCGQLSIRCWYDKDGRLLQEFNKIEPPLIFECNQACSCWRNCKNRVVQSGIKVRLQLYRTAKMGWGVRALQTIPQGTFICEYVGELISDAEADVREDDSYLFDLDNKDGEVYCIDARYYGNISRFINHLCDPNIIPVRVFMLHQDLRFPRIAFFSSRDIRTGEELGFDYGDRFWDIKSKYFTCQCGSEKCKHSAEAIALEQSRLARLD
#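 Methyltransferase reactions run at room temperature for 2 h (20 nM enzyme, 500 nM biotin-H3K9 peptide, 20 uM SAM) after a 15 min compound preincubation; product detected by AlphaScreen beads and anti-H3K9me1 antibody.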
# BAZ2B inh: blocks human BAZ2B; Q9UIF8; AlphaScreen BAZ2B-H3K14Ac peptide displacement; Potency, µM (titrated, usually from 114 µM), for inactives: at the highest dose activity change, negative = inhibition, hits mostly inhibitors; 4.4% of 360,000 active; AID 504333; also: potency is read from the fitted curve at half-maximal effect; % is scaled to controls: 0 for no effect and ±100 for the full control effect; nearly all actives have a fitted effect of over 60% in size
#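 AlphaScreen displacement of biotin-H3(5-23)K14Ac peptide (50 nM final) from BAZ2B (50 nM final) in PBS pH 7.4, 0.01% Tween-20; complex preformed 30 min RT, then compounds (top 110 uM) 30 min RT, beads 20 min dark.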
# JMJD2A Tudor: blocks the human JMJD2A Tudor domain | 4.4% of 390,000 active | Potency, µM (top dose mostly 114 µM), for the others: top-dose activity change, negative = inhibition, usual class: inhibitors | O75164 | AlphaScreen JMJD2A-Tudor / H3K4me3 peptide binding; also: potency is read from the fitted curve at half-maximal effect; % is scaled to controls: 0 for no effect and ±100 for the full control effect; nearly all actives have a fitted effect of over 50% in size
# PLK1 PBD block: inhibitors of human PLK1 polo-box domain binding; Plk1 PBD binding of FITC phosphopeptide, fluorescence polarization; Potency, µM, for the others: max response, negative = inhibition, actives largely listed as inhibitors; 2.8% of 360,000 active; AID 720504; also: potency is read from the fitted curve at half-maximal effect; series mostly up to about 57 µM; % is scaled to controls: 0 for no effect and ±100 for the full control effect; nearly all actives have a fitted effect of over 65% in size
# PI5P4K alpha inh: blocks human PI5P4K alpha kinase activity; 1.2% of 330,000 active; AID 652105; PI5P4Kalpha enzyme, ADP-Glo luminescence, 60 min; hits give low values; max response, %; P48426; active = max response of -50% or lower; inconclusive = between -30% and -50%; inactive = -30% or higher; also: value at the top dose of about 77 µM; % is scaled to controls: 0 for no effect and ±100 for the full control effect
# Target sequence (P48426 whole entry, looked up): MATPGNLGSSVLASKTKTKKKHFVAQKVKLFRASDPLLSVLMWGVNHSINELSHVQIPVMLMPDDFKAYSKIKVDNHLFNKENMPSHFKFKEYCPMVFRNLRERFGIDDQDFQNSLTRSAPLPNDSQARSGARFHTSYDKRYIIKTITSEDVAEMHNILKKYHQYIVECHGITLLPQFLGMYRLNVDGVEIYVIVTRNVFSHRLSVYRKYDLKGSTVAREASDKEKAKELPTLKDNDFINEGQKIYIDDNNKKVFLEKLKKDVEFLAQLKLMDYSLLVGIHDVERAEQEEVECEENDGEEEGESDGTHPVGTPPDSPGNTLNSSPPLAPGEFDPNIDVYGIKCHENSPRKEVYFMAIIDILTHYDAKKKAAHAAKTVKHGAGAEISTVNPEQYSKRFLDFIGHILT
#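 Compounds were pin-transferred onto PI5P4Kalpha and substrate in HEPES pH 7.4 buffer with EGTA, CHAPS and 5% DMSO. ATP (5 microM final) started the reaction, which ran 60 minutes at room temperature before ADP-Glo detection.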
# HP1b binding inh: HP1-beta chromodomain-methylated histone interaction inhibition | 0.56% of 390,000 active | Potency, µM (top dose mostly 114 µM), inactives show top-dose activity change, negative = inhibition, usual class: inhibitors | AID 540317 | AlphaScreen HP1-beta / biotin-H3K9me3 peptide binding | P83916; also: potency is read from the fitted curve at half-maximal effect; nearly all actives have a fitted effect of over 70% in size
#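 AlphaScreen: HP1-beta (50 nM) preformed 30 min with biotin-H3(1-18)K9me3 peptide (50 nM) in PBS pH 7.4, 0.01% Tween-20. Compound added for 30 min at RT, then streptavidin donor/nickel chelate acceptor beads (10 ug/mL) for 30 min.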
# Numbers without * were called inactive; ? = inconclusive; . = not tested or not shown; [ ] = remark or other dose. Sampled rows, rich in hits. Any-hit rate of the full collection: about 12%. Unless noted, calls follow the shape of the dose curve; as a rule, active = well fitted curve in the direction sought with a large enough effect; inconclusive = small, poorly fitted or top-dose-only effect, or another doubt; inactive = no such curve, though single readings can be large; an effect the other way counts as inactive or inconclusive.
SMILES,G9a block,BAZ2B inh,JMJD2A Tudor,PLK1 PBD block,PI5P4K alpha inh,HP1b binding inh
NC(=S)NNc1cccc(Cl)c1,8.9µM*,-2%,?,?,-4,29%
COc1ccccc1-c1ccc(/C=C2/C=C(C)OC2=O)o1,16µM*,?,?,?,-22,-13%
COc1cccc(NC(=O)CSc2nc(C)c(Cc3ccccc3)c(=O)[nH]2)c1,-2%[59 µM],-2%,-15%,.,.,11%
O=C(Nc1ccc(C(F)(F)F)cc1)C(Cc1ccccc1)n1cccc1 (stereo not given),10%[59 µM],1%,13%,.,.,31%
Cc1cccc(NS(=O)(=O)c2cccs2)c1,-8%[12.7 µM],-2%,-28%,-1%,.,18%
CC(C)c1ccc(C(=O)Nc2cccc3cccnc23)cc1,68%[59 µM],120%,112%,.,.,147%
c1cncc(-c2nn3c(Cn4nnc5ccccc54)nnc3s2)c1,13%[2.33 µM],14%,-9%,17µM*,.,-22%
C=C(C)Cn1c(SCC(=O)c2ccc(OC)cc2)nc2sc3c(c2c1=O)CCCC3,-21%[59 µM],-11%,-14%,.,.,-7%
COc1ccc(CCNC(=O)CCC(=O)Nc2ccc3nc(N4CCN(C)CC4)cc(C)c3c2)cc1OC,-2%[59 µM],-20%,79µM*,-16%,3,-21%[57 µM]
CC(C)[C@H](NC(=O)C1CCN(S(=O)(=O)c2ccc(F)cc2)CC1)C(=O)NCc1ccco1,.,-4%,35µM*,27µM*,-8,-6%
Cc1ccc(NS(=O)(=O)c2cc3c(cc2F)NC(=O)CC3)cc1C,.,.,-7%,.,.,.
COC(=O)c1ccc(NC(=O)c2nn(C)c3c2CS(=O)(=O)c2ccccc2-3)cc1,1%[59 µM],-3%,-16%,.,.,11%
O=C(NNC(=S)NC(=O)c1ccc(Br)cc1)c1ccc([N+](=O)[O-])cc1,-9%[0.501 µM],3%,-33%,?,-7,-15%
Cn1c(=O)cnc2cnc(OCc3ccccc3)nc21,0%[0.501 µM],.,.,.,.,.
CC1=C(C(=O)N2CCCCCC2)CC(CC(=O)NCCN2CCOCC2)C(=O)N1Cc1ccc(F)cc1 (stereo not given),.,.,.,-4%,-5,.
N#Cc1nc(Nc2ccccc2)nc(NC2CCCC2)n1,.,.,-7%,.,.,.
CC1CCN(CCCNC(=O)c2ccc(Cn3c(=S)[nH]c4ccc(Br)cc4c3=O)cc2)CC1,18µM*,?,.,.,.,.
Brc1ccc(C[n+]2ccccc2)cc1,25%[2.33 µM],6%,-3%,2%,5,38%
Cc1ccc(C(=O)Nc2cccc(NC(=O)c3ccc(C)c([N+](=O)[O-])c3)n2)cc1[N+](=O)[O-],8%,2%,-33%,3%,-2,-10%
CCOC(=O)c1c(C)[nH]c(O)c1C=Nc1ccc(C(F)(F)F)cc1,45µM*,-9%,?,-15%,-8,-8%
CC(=O)Nc1ccc(C(=O)/C=C/c2ccco2)cc1,10µM*,56µM*,?,0%,-27,-26%
COc1cccc(NC(=O)CSc2cc(C)[nH]c(=O)n2)c1,6%[59 µM],-2%,-17%,.,.,4%
Cc1ccc(NC(=O)CSc2nc3ccc(NC(=O)c4ccco4)cc3s2)cc1,?,79µM*,-35%,.,.,13%
Cc1ccc2cccc(N=Cc3c(C)[nH]n(-c4ccccc4)c3=O)c2n1,10µM*,-35%,?,-1%,9,-21%
Cc1cccc(N2CCN(C(=O)c3ccc4c(c3)NC(=O)C(CSCc3cccc(F)c3)N4)CC2)c1C (stereo not given),10µM*,?,.,.,.,.
SMILES,G9a block,BAZ2B inh,JMJD2A Tudor,PLK1 PBD block,PI5P4K alpha inh,HP1b binding inh
CCOc1ccc(/C=N/Nc2ccccn2)cc1OC,-9%,.,?,?,-12,-14%
COc1ccc(NC(=O)Cn2c3ncccc3c(=O)n2-c2ccc(C)c(C)c2)c(OC)c1,-3%[59 µM],9%,-12%,.,.,49%
COc1ccc(C2c3ccc4ccccc4c3Oc3ncn(CCCO)c(=N)c32)cc1 (stereo not given),-13%[59 µM],71µM*,-33%,-3%,14,7%
Clc1cc2c(c(CSc3nc4ccccc4n4cccc34)c1)OCOC2,45µM*,-9%,0%,-8%,3,53%
CCOC(=O)C1CCN(C(=O)c2cc3ccc4ccc(C)[nH]c4c3n2)CC1,14µM*,3%[57.1 µM],-20%,.,.,-2%
CC(C)(C)C(=O)[C@@H]1[C@@H]2C(=O)N(Cc3ccccc3)C(=O)[C@@H]2[C@H]2c3ccccc3C=CN12,10µM*,-27%,.,.,.,.
Cc1ccc(C(=O)Nc2cccc(C(=O)OCc3cc(=O)n4c5c(sc4n3)CCCC5)c2)cc1,8%[12.7 µM],-13%,8%,.,.,23%
COCCNC(=O)C(=O)NNS(=O)(=O)c1ccc2ccccc2c1,40µM*,-16%,?,19µM*,-25,-15%
COc1ccc(S(=O)(=O)N/N=C(/C)c2ccco2)cc1,55%,-2%,-10%,-6%,8,25%
CCc1nnc(NS(=O)(=O)c2ccc(NS(=O)(=O)c3ccccc3[N+](=O)[O-])cc2)s1,?,-7%,-4%,24µM*,-19,20%
CCN(CC)CCCN(C(=O)c1ccccc1C)c1nc(-c2ccc(OC)cc2)cs1,-36%[0.501 µM],50µM*,45µM*,-1%,-8,-10%
CC(=O)c1ccc(NC(=O)CSc2cn(CC(=O)N(C(C)C)C(C)C)c3ccccc23)cc1,-7%[59 µM],?,-8%,.,.,19%
O=C(Nc1cccc(S(=O)(=O)NC2=NCCC2)c1)C1CC(=O)N(c2ccc3c(c2)OCCO3)C1 (stereo not given),-32%,?,?,-11%,7,15%
CC1CCCN(CCCNC(=O)c2cc(Sc3ccc(F)cc3)nc3ccccc23)C1 (stereo not given),-6%[59 µM],-5%,-19%,.,.,11%
CSc1ccc(S(=O)(=O)NCC(=O)OCC(=O)N2CC(C)CC(C)C2)cc1[N+](=O)[O-] (stereo not given),50µM*,-9%,-21%,-15%,5,-9%
C=Cc1ccc(Cn2c(=O)cc(C)c3c(C)nn(C)c32)cc1,121%[59 µM],199%,76%,.,.,236%
Cc1cc(C)c2sc(N(CCN(C)C)C(=O)c3cc(Cl)sc3Cl)nc2c1,45µM*,.,?,-4%,-3,5%
O=C(CSc1ccc(-c2ccco2)nn1)NC1CCCCC1,45µM*,50µM*,?,-19%,?,0%
CN(Cc1ccccc1)C(=C(Cl)Cl)/C(=C1/NCCN1C)[N+](=O)[O-],50µM*,-33%,-4%,0%,5,28%
C=CCOc1ccc2c3c(c(=O)oc2c1)CCCC3,.,.,12%,-3%,1,53%
